Laboratory results taken from PubChem BioAssay (NCATS).
Results filed as inconclusive are left out. Where a call stands in place of a potency, no number is given. The source made the active and inactive calls. Calls come from the whole dose curve; as a rule, active = well fitted cell-killing curve with a large enough effect; inconclusive = small, poorly fitted or top-dose-only effect, or effect the other way; inactive = no such curve, though single readings can be large or run the other way.

Tests used:
[1] = Quantitative High-Throughput drug screen in 47 multiple myeloma cell lines against the NCATS MIPE library collection: FR4_PLB cell viability assay (AID 1918924; note: nearly all actives have a fitted effect of over 35% in size)
Procedure, shortened: (§1)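 Myeloma cell lines, 500 cells per well, exposed to MIPE 4.0 library compounds for 48 h at 37C, 5% CO2. Viability from ATP by CellTiter-Glo luminescence; normalised to DMSO (100%) and media-only (0%) wells.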

[2] = Quantitative High-Throughput drug screen in 47 multiple myeloma cell lines against the NCATS MIPE library collection: Delta47_JCRB cell viability assay (AID 1918925; note: nearly all actives have a fitted effect of over 45% in size)
Procedure, shortened: as §1

[3] = Quantitative High-Throughput drug screen in 47 multiple myeloma cell lines against the NCATS MIPE library collection: EJM_DSMZ cell viability assay (AID 1918926; note: nearly all actives have a fitted effect of over 30% in size)
Procedure, shortened: as §1
Potency is the fitted concentration of half-maximal effect.

SMILES | Potency [1] | Potency [2] | Potency [3]
CC(C)[C@]12O[C@@H]1[C@@H]1O[C@]13[C@]1(O[C@H]1C[C@@H]1C4=C(CC[C@@]13C)C(=O)OC4)[C@H]2O | inactive | inactive | –
C=CCON=C(C[C@H]1O[C@@H]2O[C@]3(C)CC[C@@H]4[C@H](C)CC[C@@H]([C@H]1C)[C@@]24OO3)[C@H]1O[C@@H]2O[C@]3(C)CC[C@H]4[C@H](C)CC[C@@H]([C@@H]1C)[C@@]24OO3 | – | 0.372 µM (active) | 0.148 µM (active)
COc1cc2cc(c1Cl)N(C)C(=O)C[C@H](OC(=O)C(C)C)[C@]1(C)O[C@H]1[C@H](C)[C@@H]1C[C@@](O)(NC(=O)O1)[C@H](OC)C=CC=C(C)C2 | inactive | inactive | –
C[C@]12CC[C@H]3[C@@H](CCC4=CC(=O)CC[C@@]43C)[C@H]1CC[C@H]2O | inactive | inactive | –
CC=C(C)C(=O)O[C@H]1C(C)=C2[C@@H]3OC(=O)[C@@](C)(O)[C@@]3(O)[C@@H](OC(=O)CCC)C[C@](C)(OC(C)=O)[C@@H]2[C@@H]1OC(=O)CCCCCCC | 0.0264 µM (active) | 0.235 µM (active) | 0.0372 µM (active)
CC(=O)O[C@@]12CO[C@H]1C[C@H](O)[C@@]1(C)C(=O)[C@H](O)C3=C(C)[C@@H](O)C[C@@](O)([C@@H](OC(=O)c4ccccc4)[C@@H]21)C3(C)C | 1.05 µM (active) | – | 3.32 µM (active)
CC(O)=C(C#N)C(=O)Nc1cc(Br)ccc1Br | – | inactive | –
O=[N+]([O-])c1ncc[nH]1 | inactive | inactive | inactive
N#C[C@H](O[C@@H]1O[C@H](CO[C@@H]2O[C@H](CO)[C@H](O)[C@H](O)[C@H]2O)[C@H](O)[C@H](O)[C@H]1O)c1ccccc1 | 20.9 µM (active) | 18.7 µM (active) | –
CC(=CCCC1=CCC(C2=CC(=O)OC2O)OC1O)CCC1=C(C)CCCC1(C)C (configuration not stated) | inactive | inactive | –
CCCN1CCO[C@@H]2c3cc(O)ccc3OC[C@@H]21 | inactive | – | inactive
Cc1c(N)nc([C@H](CC(N)=O)NC[C@@H](N)C(N)=O)nc1C(=O)N[C@H](C(=O)N[C@@H](C)[C@H](O)[C@@H](C)C(=O)N[C@@H](C(=O)NCCc1nc(-c2nc(C(=O)NCCC[S+](C)C)cs2)cs1)[C@@H](C)O)C(O[C@H]1O[C@H](CO)[C@H](O)[C@@H](O)[C@@H]1O[C@H]1O[C@H](CO)[C@@H](O)[C@H](OC(N)=O)[C@H]1O)c1cnc[nH]1 (some centres not stated) | inactive | 0.469 µM (active) | –
C[C@]12CCC(=O)C(O)=C1CC[C@@H]1[C@H]3CCC(=O)[C@@]3(C)CC[C@@H]12 | inactive | inactive | inactive
C[C@H]([C@H](O)CCC(C)(C)O)[C@H]1CC[C@@]2(O)C3=CC(=O)[C@@H]4C[C@@H](O)[C@@H](O)C[C@]4(C)[C@@H]3CC[C@]12C | inactive | inactive | –
Cc1nc(-c2ccc(-c3ccc(C(=O)N4CCc5cc6c(cc54)C4(CCN(C)CC4)CO6)cc3)c(C)c2)no1 | inactive | – | inactive
CC(=O)OCC1=C(C(=O)O)N2C(=O)[C@@H](N)[C@@H]2SC1 | inactive | inactive | –
CCC(=O)OC1CCC2C3CCC4=CC(=O)CC[C@@]4(C)C3CC[C@]12C (some centres not stated) | inactive | 18.7 µM (active) | inactive
COc1ccc2c(c1)[C@]13CCCCC1C(C2)N(C)CC3 (some centres not stated) | inactive | – | inactive
CO[C@H]1CCC(O[C@H]2C[C@H]([C@]3(C)CC[C@]4(C[C@H](O)[C@@H](C)[C@@H]([C@@H](C)C=C(C)C(=O)[C@H](C)C[C@H](C)C(=O)O)O4)O3)O[C@]3(O[C@@H]([C@H]4O[C@@](O)(CO)[C@H](C)C[C@H]4C)C[C@H]3C)[C@H]2C)O[C@H]1C (some centres not stated) | 3.72 µM (active) | 1.18 µM (active) | 3.32 µM (active)
CC[C@@H]1[C@@H](C)O[C@@](O)([C@@H](C)[C@H](O)[C@H](C)[C@H]2OC(=O)C=CC=C[C@@H](C)[C@@H]([C@@H](C)[C@@H](O)[C@H](C)[C@@]3(O)C[C@H](O[C@H]4C[C@H](O)[C@H](O)[C@H](C)O4)[C@H](CC)[C@@H](C)O3)OC(=O)C=CC=C[C@@H]2C)C[C@H]1O[C@H]1C[C@H](O)[C@H](O)[C@H](C)O1 | 0.526 µM (active) | 0.743 µM (active) | 0.833 µM (active)
CC=C(C)C(=O)N[C@@H](c1ccccc1)[C@@H](O)C(=O)O[C@H]1C[C@@]2(O)[C@@H](OC(=O)c3ccccc3)[C@@H]3[C@]4(OC(C)=O)CO[C@@H]4C[C@H](O)[C@@]3(C)C(=O)[C@H](OC(C)=O)C(=C1C)C2(C)C | inactive | – | inactive
C=C[C@@H]1CN2CCC1C[C@@H]2[C@@H](O)c1ccnc2ccccc12 (some centres not stated) | – | 23.5 µM (active) | 9.35 µM (active)
O=C1CCC[C@@H]2[C@H]3CCCN4CCC[C@@H](CN12)[C@@H]34 | – | inactive | –
COC1=CC(C)=C[C@@H](C)[C@@H](O)[C@@H](C)CC(C)=CC=C[C@H](OC)[C@H]([C@@H](C)[C@@H](O)[C@H](C)[C@@]2(O)C[C@@H](O)[C@H](C)[C@@H](C(C)C)O2)OC1=O | 0.0042 µM (active) | 0.0187 µM (active) | –
C[C@H]1CCCC=CC2C[C@H](O)C[C@@H]2[C@H](O)C=CC(=O)O1 (some centres not stated) | inactive | inactive | –
C1=C2CCCN[C@H]2[C@@H]2C[C@H]1[C@@H]1CCCCN1C2 | inactive | inactive | –
CC(C)(O)C=CC(=O)[C@](C)(O)[C@H]1[C@H](O)C[C@]2(C)[C@@H]3CC=C4[C@@H](C=C(O)C(=O)C4(C)C)[C@]3(C)C(=O)C[C@@]12C | 0.0469 µM (active) | 0.0166 µM (active) | 0.0083 µM (active)
C[C@@H]1CC[C@@]2(OC1)O[C@H]1C[C@H]3[C@@H]4CC=C5C[C@@H](O[C@@H]6O[C@H](CO)[C@@H](O[C@@H]7O[C@@H](C)[C@H](O)[C@@H](O)[C@@H]7O)[C@H](O)[C@@H]6O[C@@H]6O[C@@H](C)[C@H](O)[C@@H](O)[C@@H]6O)CC[C@]5(C)[C@@H]4CC[C@]3(C)[C@@H]1[C@H]2C | 2.35 µM (active) | 5.9 µM (active) | 2.64 µM (active)
